Test results as given in the supplement of paper PMC7380943.
Structures can show the parent of a compound that is named as a salt. ± gives the standard deviation of the averaged measurements.

Tests used:
[1] = tested on: CLZ3 (HCA2 human fibroblast dual HR-NHEJ reporter); experiment: NHEJ repair efficiency (GFP+ cells) relative to control (log10 fold); higher = more non-homologous end joining; settings: 5 µM; doxycycline 0.5 ug/mL
[2] = tested on: CLZ3 (HCA2 human fibroblast dual HR-NHEJ reporter); experiment: HR repair efficiency (tdTomato+ cells) relative to control (log10 fold); higher = more homologous recombination; settings: 5 µM; doxycycline 0.5 ug/mL
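Wherever HR repair efficiency (tdTomato+ cells) relative to control is given: compound given one day before doxycycline, which switches on I-SceI endonuclease expression to create double-strand breaks within the integrated reporter.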
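Wherever NHEJ repair efficiency (GFP+ cells) relative to control is given: compound given one day ahead of doxycycline, which switches on I-SceI endonuclease to cut the chromosomally integrated reporter and create DSBs.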

Structure (SMILES)	NHEJ repair efficiency (log10) [1]	HR repair efficiency (log10) [2]
COc1ccc(C=O)c(O)c1 [4-Methoxysalicylaldehyde]	0.00827	-0.0885
CC(=O)OC1CC23CC(C)(O)C(CCC2C(C)(O)C2C4OC4C(C)(C)C12O)C3O (stereo not drawn) [Rhodojaponin Ii]	-0.0128	-0.000636
c1ccc([C@H]2CN3CCSC3=N2)cc1 [Levamisole hydrochloride]	0.0656	-0.0158
O=C1O[C@H]2[C@@H]3OC(=O)c4cc(O)c(O)c(O)c4-c4c(O)c(O)c5oc(=O)c6c(c(O)c(O)c7oc(=O)c4c5c76)-c4c(cc(O)c(O)c4O)C(=O)OC[C@H]3OC(O)[C@@H]2OC(=O)c2cc(O)c(O)c(O)c2-c2c1cc(O)c(O)c2O (mixture of isomers) [Punicalagin]	-0.0664	-0.254
C[C@@H]1O[C@@H](Oc2c(-c3cc(O)c(O)c(O)c3)oc3cc(O)cc(O)c3c2=O)[C@H](O)[C@H](O)[C@H]1O [Myricetrin]	0.0716	-0.0586
C[C@H]1[C@H](C)CC[C@]2(C(=O)O)CC[C@]3(C)C(=CC[C@@H]4[C@@]5(C)C[C@@H](O)[C@H](O)[C@@](C)(CO)[C@@H]5[C@H](O)C[C@]43C)[C@H]12 [Madecassic acid]	0.0926	0.143
COc1ccc(C[C@H]2COC(=O)[C@@H]2Cc2ccc(O[C@@H]3O[C@H](CO)[C@@H](O)[C@H](O)[C@H]3O)c(OC)c2)cc1OC [Arctiin]	-0.18724 ± 8.6e-05	-0.203 ± 0.1
C[N+](C)(C)CC(=O)O [Betaine]	-0.243	-0.337
C=C1[C@H]2CC[C@]3([C@@H]1O)[C@H]1C[C@@H]4C5(C)CCCC4([C@@H]1N(CC)C5)[C@@H]3[C@H]2O [Denudatine]	-0.089	0.0616
C=C1C2CCC3(C4C[C@H]5C6(CCC[C@@]5(C)CN(CC)C46)[C@H]3[C@H]2O)[C@@H]1O [Bullatine A]	-0.197	-0.165
Oc1ccc2c(c1)OCO2 [Sesamol]	0.111	0.234
C[C@H](CCC(=O)O)[C@H]1CC[C@H]2[C@@H]3[C@H](O)C[C@@H]4C[C@H](O)CC[C@]4(C)[C@H]3C[C@H](O)[C@]12C [Cholic acid]	-0.0347	-0.0733
O=Cc1ccc(CO)o1 [5-Hydroxymethylfurfural]	-0.214	0.0126
CC(=O)C1=C(O)C=C2Oc3c(C(C)=O)c(O)c(C)c(O)c3C2(C)C1=O (stereo in doubt) [Usnic Acid]	0.00929	0.00791
COC(=O)c1c2c(c3ccccc3c1O)OC(C)(C)C=C2 [Rubimaillin]	0.0202	-0.0243
O=C(/C=C/c1ccc(O)c2c1[C@H](C(=O)O)[C@@H](c1ccc(O)c(O)c1)O2)O[C@H](Cc1ccc(O)c(O)c1)C(=O)O [Lithospermic acid]	0.072	0.0325
O=c1c(O)cc([C@H]2Oc3cc(O)cc(O)c3C[C@H]2O)cc2c([C@H]3Oc4cc(O)cc(O)c4C[C@H]3O)cc(O)c(O)c12 [Theaflavin]	0.0294	0.0415
CC(C)=CCc1cc2c(cc1O)oc(=O)c1c3ccc(O)cc3oc21 [Psoralidin]	0.31	-0.0999
COc1cc(/C=C/C(=O)O)ccc1O [Ferulaic Acid]	-0.0555	-0.0235
C=C1CC[C@H]2C(=C)CC[C@H]3C(=C)C(=O)O[C@@H]3[C@@H]12 [Dehydrocostus Lactone]	-0.02	0.03
COc1cc([C@@H]2Oc3c(O)cc([C@H]4Oc5cc(O)cc(O)c5C(=O)[C@@H]4O)cc3[C@H]2CO)ccc1O [Silicristin]	-0.0735	0.068
CN[C@@H](C)[C@H]1[C@H](O)C[C@@]2(C)[C@@H]3CC[C@H]4C(C)(C)[C@@H](NC)CC[C@@]45C[C@@]35CC[C@]12C [Cyclovirobuxine D]	-0.023	0.0389
O=Cc1ccc(O)c(O)c1 [Protocatechuic aldehyde]	-0.212	-0.256
O=c1cc(-c2ccccc2)oc2cc(O)c(O)c(O)c12 [Baicalein]	0.203	0.17
COc1ccc([C@@H]2OC[C@H]3[C@@H]2CO[C@@H]3c2ccc(O[C@@H]3O[C@H](CO)[C@@H](O)[C@H](O)[C@H]3O)c(OC)c2)cc1OC [Forsythin]	-0.0743	-0.0814

Structure (SMILES)	NHEJ repair efficiency (log10) [1]	HR repair efficiency (log10) [2]
O=c1c(O[C@@H]2O[C@H](CO)[C@@H](O)[C@H](O)[C@H]2O)c(-c2ccc(O)cc2)oc2cc(O)cc(O)c12 [Astragalin]	-0.0677	0.0112
COc1ccc([C@@H]2OC[C@H]3[C@@H]2CO[C@@H]3c2ccc3c(c2)OCO3)cc1OC [Fargesin]	0.0593	0.116
Cn1c(=O)c2c(ncn2CC(O)CO)n(C)c1=O (stereo not drawn) [Diprophylline]	0.137	0.116
C[C@@H]1O[C@@H](O[C@H]2[C@H](Oc3c(-c4ccc(O)cc4)oc4cc(O)cc(O)c4c3=O)O[C@H](CO)[C@@H](O)[C@@H]2O)[C@H](O)[C@H](O)[C@H]1O [Kaempferol 3-O-Neohesperidoside]	0.0799	0.307
CC(C)=CC/C=C(\C)[C@H]1CC[C@]2(C)[C@@H]1[C@H](O)C[C@@H]1[C@@]3(C)CC[C@H](O[C@@H]4O[C@H](CO)[C@@H](O)[C@H](O)[C@H]4O[C@@H]4O[C@H](CO)[C@@H](O)[C@H](O)[C@H]4O)C(C)(C)[C@@H]3CC[C@]12C [Ginsenoside Rg5]	0.0582	0.0507
CC1(C)OC(=O)C=C[C@]2(C)[C@H]3CC[C@@]4(C)[C@H](c5ccoc5)OC(=O)[C@H]5O[C@]54[C@]3(C)C(=O)C[C@@H]12 [Obacunone]	-0.0357	0.0481
COc1cc2c(cc1O)CC[n+]1cc3c(OC)c(OC)ccc3cc1-2 [Jateorrhizine]	-0.216	-0.189
C/C=C\c1ccc(OC)cc1 [cis-Anethol]	0.133	0.0605
Oc1cc(O)c2c(c1)OC(c1ccc(O)c(O)c1)C(O)C2 (single isomer, unassigned; (+)) [(+)-Catechin]	0.0406	-0.0449
Oc1cc(O)c2c(c1)O[C@H](c1ccc(O)c(O)c1)[C@H](O)[C@H]2c1c(O)cc(O)c2c1O[C@H](c1ccc(O)c(O)c1)[C@H](O)C2 [Procyanidin B2]	0.092	-0.122
COc1cc([C@H]2OC[C@H]3[C@@H]2CO[C@@H]3c2ccc(O[C@@H]3O[C@H](CO)[C@@H](O)[C@H](O)[C@H]3O)c(OC)c2)ccc1O[C@@H]1O[C@H](CO)[C@@H](O)[C@H](O)[C@H]1O [PinoresinolDiglucoside]	-0.0902	-0.138
OCc1ccc(O[C@@H]2O[C@H](CO)[C@@H](O)[C@H](O)[C@H]2O)cc1 [Gastrodin]	0.113	0.307
CC1(C)[C@@H](O[C@H]2O[C@H](C(=O)O)[C@@H](O)[C@H](O)[C@H]2O[C@@H]2O[C@H](C(=O)O)[C@@H](O)[C@H](O)[C@H]2O)CC[C@]2(C)[C@H]3C(=O)C=C4[C@@H]5C[C@@](C)(C(=O)O)CC[C@]5(C)CC[C@@]4(C)[C@]3(C)CC[C@@H]12 [Monoammonium glycyrrhizinate]	-0.145	-0.0779
c1cc2c(c3c1CC1c4cc5c(cc4CCN1C3)OCO5)OCO2 (stereo not drawn) [Tetrahydrocoptisine]	-0.0636	-0.0746
O=C(/C=C/c1ccc(O)c(O)c1)O[C@@H](C(=O)O)[C@@H](O)C(=O)O [Caftaric Acid]	-0.0695	-0.0835
CC(C)(O)[C@@H]1CC[C@](C)([C@H]2[C@@H](O)C[C@@]3(C)[C@@H]4C[C@H](O)[C@H]5C(C)(C)[C@@H](O)CC[C@@]56C[C@@]46CC[C@]23C)O1 [Cycloastragenol]	-0.045	0.136
CC1(C)CC[C@]2(C(=O)O)[C@H](O)C[C@]3(C)C(=CC[C@@H]4[C@@]5(C)CC[C@H](O)C(C)(C)[C@@H]5CC[C@]43C)[C@H]2C1 [Echinocystic acid]	-0.117	0.0642
CC(C)=CCC[C@](C)(O[C@@H]1O[C@H](CO[C@@H]2O[C@H](CO)[C@@H](O)[C@H](O)[C@H]2O)[C@@H](O)[C@H](O)[C@H]1O)[C@H]1CC[C@]2(C)[C@@H]1[C@H](O)C[C@@H]1[C@@]3(C)CC[C@H](O[C@@H]4O[C@H](CO)[C@@H](O)[C@H](O)[C@H]4O)C(C)(C)[C@@H]3CC[C@]12C [Gypenoside Xvii]	0.0522	0.00706
CC(C)(O)[C@H](O)COc1c2ccoc2cc2oc(=O)ccc12 [Oxypeucedanin Hydrate]	-0.0248	0.00711
COc1ccc(CCC(=O)c2c(O)cc(OC3OC(CO)C(O)C(O)C3OC3OC(C)C(O)C(O)C3O)cc2O)cc1O (stereo not drawn) [Neosperidin Dihydrochalcone]	-0.0639	0.0209
C[C@@H]1O[C@@H](OC[C@H]2O[C@@H](OCCc3ccc(O)c(O)c3)[C@H](O)[C@@H](O[C@@H]3O[C@@H](C)[C@H](O)[C@@H](O)[C@H]3O)[C@@H]2OC(=O)/C=C/c2ccc(O)c(O)c2)[C@H](O)[C@H](O)[C@H]1O [Poliumoside]	0.019	0.0718
O=C1O[C@H]2[C@@H]3OC(=O)c4cc(O)c(O)c(O)c4-c4c(cc(O)c(O)c4O)C(=O)OC[C@H]2O[C@@H](OC(=O)c2cc(O)c(O)c(O)c2)[C@@H]3OC(=O)c2cc(O)c(O)c3c2[C@@H]2C1=CC(=O)[C@](O)(O3)C2(O)O [Geraniin]	-0.0851	0.0593
COc1cc(-c2oc3cc(O)cc(O)c3c(=O)c2O[C@@H]2O[C@H](CO)[C@@H](O)[C@H](O)[C@H]2O)ccc1O [Isorhamnetin-3-O-Glucoside]	-0.0722	-0.00603
COC(=O)C1=CO[C@@H](O[C@@H]2O[C@H](CO)[C@@H](O)[C@H](O)[C@H]2O)[C@H]2[C@@H]1C(=O)C[C@@H]2C [Verbenalin]	0.0793	0.178
